In PubChem BioAssay AID588453 (National Center for Advancing Translational Sciences (NCATS), 2011):
Hit rate of the full screen: of about 390,000 compounds, about 4,000 (1%) were called active. Inconclusive results (about 4%) are left out. This is one part of a sample in which actives are shown more often than they occur. Calls follow the shape of the dose curve; as a rule, active = well fitted inhibition curve with a large enough effect; inconclusive = small, poorly fitted or top-dose-only effect; inactive = no such curve, though single readings can be large or run the other way.

biological target: Thioredoxin reductase 1, cytoplasmic (Rattus norvegicus) (UniProt O89049); test: qHTS Assay for Inhibitors of Mammalian Selenoprotein Thioredoxin Reductase 1 (TrxR1): qHTS; settings: recombinant rTrxR1, NADPH fluorescence consumption, selenite substrate; series mostly up to 114 µM; also: nearly all actives have a fitted effect of over 65% in size
Method in brief: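 Rat TrxR1 (90 nM in the dispensed reagent) was pre-reduced with 400 uM NADPH for 5 min at room temperature, then incubated with compound for 15 min. After 400 uM selenite was added, NADPH fluorescence (Ex 340/Em 450 nm) was followed for 8 min.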
% is scaled to controls: 0 for no effect and ±100 for the full control effect; potency is read from the fitted curve at half-maximal effect.

Chain of Thioredoxin reductase 1, cytoplasmic (Rattus norvegicus) (O89049 whole entry, looked up): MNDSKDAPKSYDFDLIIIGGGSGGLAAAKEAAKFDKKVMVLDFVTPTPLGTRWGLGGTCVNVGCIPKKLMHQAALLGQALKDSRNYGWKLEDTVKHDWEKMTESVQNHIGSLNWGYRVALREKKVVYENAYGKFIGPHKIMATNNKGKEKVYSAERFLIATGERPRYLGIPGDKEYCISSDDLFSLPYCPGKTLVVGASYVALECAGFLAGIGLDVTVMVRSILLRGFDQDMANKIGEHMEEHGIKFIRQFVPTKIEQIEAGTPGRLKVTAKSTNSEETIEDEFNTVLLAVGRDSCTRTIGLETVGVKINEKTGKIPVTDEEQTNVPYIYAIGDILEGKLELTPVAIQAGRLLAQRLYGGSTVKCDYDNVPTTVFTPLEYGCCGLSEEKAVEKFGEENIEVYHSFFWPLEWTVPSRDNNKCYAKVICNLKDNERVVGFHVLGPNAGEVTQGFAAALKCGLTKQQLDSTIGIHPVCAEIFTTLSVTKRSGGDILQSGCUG

Potency, inactive:
O=C(Nc1ccc2nc(SCC(=O)N3CCCc4ccccc43)sc2c1)c1ccc(Cl)cc1
Cc1ccc(C2C=C(c3ccc(Cl)cc3)Nc3nc(NC(=O)CCC(=O)O)nn32)cc1 (stereo unspecified)
O=C(O)CCc1cccnc1
CCN1CCN(c2ccc(/C=C/c3ccnc4ccccc34)cc2)CC1
CCOc1ccc(C(=O)N2CCN(CCc3ccccn3)CC2)cc1
Cc1ccccc1-n1nc(C)c2cc(C(=O)NC3CC3)sc21
O=S(=O)(c1cc(Cl)ccc1Cl)N1CCN(Cc2ccco2)CC1
COC(=O)c1cc(NC(=O)c2cnc(SC)nc2-c2ccccc2)cc(C(=O)OC)c1
CCOC(=O)c1c(NC(=O)c2cc(CC)on2)sc(C(C)=O)c1C
CN(C)c1ccc(/C=C/c2sc3ccccc3[n+]2C)cc1
Cc1ccc(C)n1-c1nnc(N2CCC(C(=O)NCc3ccc(F)cc3)CC2)s1
Cc1ccc(C)c(N2CCN(C(=O)Cc3c(C(=O)O)c(C)cn3C)CC2)c1
Cc1cccc(-c2nnc(SC(C)C(=O)Nc3ccccc3)n2C)c1 (stereo unspecified)
CCOC(=O)Nc1ccc2c(c1)N(C(=O)CN1CCN3CCCC3C1)c1ccccc1CC2 (stereo unspecified)
COc1ccc(NS(=O)(=O)c2cc3c4c(c2)CC(=O)N4CCC3)cc1Cl
CC1(C)N=C(SCc2ccccc2Cl)c2ccccc2N1
Cc1ccc(C)c(Cn2c(CCCNC(=O)C3CCCCC3)nc3ccccc32)c1
CCOc1ccc(C2c3[nH]c4ccccc4c3CCN2Cc2cccn2-c2ncccn2)cc1 (stereo unspecified)
CCc1ccc(S(=O)(=O)Nc2ccc(C)c(NS(C)(=O)=O)c2)cc1
COc1ccccc1N1CCN(C(=O)C2Cc3ccccc3CN2C(=O)c2ccco2)CC1 (stereo unspecified)
O=C(N1CCOCC1)N1CCOCC1
Cc1ccccc1OCC(=O)Nc1c(C(=O)Nc2ccccc2F)oc2ccccc12
Cc1cc(-c2n[nH]c(=S)n2-c2ccc(C)c(C)c2)no1
COc1ccc(Cl)cc1N(C)C(=O)c1cc2c(=O)oc3ccc(C)cc3c2s1
CCOc1cccc(C(=O)Nc2nnc(S(=O)(=O)N(C)c3ccc(C)cc3)s2)c1
O=C(Nc1ccc2oc(-c3ccc(O)c(Br)c3)nc2c1)c1cc2ccccc2o1
Cc1cccc(-n2ncc(C(=O)N3CCN(c4ccc(Cl)cc4)CC3)c2C2CCN(C(=O)OC(C)(C)C)CC2)c1
Cc1cc(C)c2oc(C(=O)Nc3c(C(=O)Nc4ccccc4)oc4ccccc34)cc(=O)c2c1
CCCS(=O)(=O)C(=C1Nc2ccccc2N1)S(=O)(=O)CCC
COc1ccccc1N1CCN(C(=O)C2CCN(S(=O)(=O)c3c(C)noc3/C=C/c3ccc(C)cc3)CC2)CC1
O=C(NCc1ccccn1)[C@]1(C(F)(F)F)C[C@H](CCc2ccccc2)CCCO1
Cc1ccc(-c2nc(CS(=O)(=O)CC(=O)NCc3ccccc3Cl)c(C)o2)cc1
COc1ccccc1NC(=O)COC(=O)COc1ccccc1F
CN1C(=O)c2ccccc2Sc2ccc(NC(=O)Cc3ccc(Cl)cc3)cc21
Cc1ccc(NS(=O)(=O)c2ccc3c(c2)CC(=O)N3)cc1Cl
Cn1c(=O)c(Sc2ccc(Cl)cc2)c(O)c2ccccc21
Cc1ccc(NC(=O)CSc2nc3ccccc3c3nc(CCn4cncc4C)nn23)cc1F
CCCn1c(=O)c2[nH]c(-c3ccc(OCC(=O)NCCN)cc3)nc2n(CCC)c1=O
Cc1noc2ncnc(NCc3ccccc3Cl)c12
COc1ccc(CCNC(=O)CCCn2c(=O)c3ccccc3n(Cc3ccc(F)cc3Cl)c2=O)cc1OC
CCOc1ccc(NC(=S)NC(=O)/C=C/c2ccc(OC)cc2)c([N+](=O)[O-])c1
COCc1ccc(C(=O)N2CCc3c([nH]c4ccccc34)C2c2ccccn2)s1 (stereo unspecified)
O=C(CCC1N=C2c3ccccc3N=C(SCc3ccccc3F)N2C1=O)NCCc1ccccc1 (stereo unspecified)
Cc1ccc(-c2nc(=N)sn2Cc2ccccc2)cc1
COc1ccc(N=Nc2c(-c3ccc(OC)cc3)[nH]oc2=O)cc1
COc1ccc(C(=O)C2CCCN(C(=O)c3cnsn3)C2)c(C)c1 (stereo unspecified)
COc1cc2nc(Cl)nc(NC3CC3)c2cc1OC
O=C(NCCN1CCN(C(=O)c2cccc([N+](=O)[O-])c2)CC1)C(=O)NCc1ccc(Cl)cc1
CN1CCN(C2(CNC(=O)COc3ccc(C(C)(C)C)cc3)CCCCC2)CC1
Nc1ncnc2nnsc12
CCn1c(SCC(=O)NCc2ccco2)nnc1-c1ccc(N)cc1
Cc1ccc2oc(=O)c3cnn(CC(=O)NCc4ccccc4Cl)c3c2c1
CCOC(=O)c1c(-c2ccc(C)cc2C)csc1NC(=O)CSc1nnnn1C
CCC(=O)Nc1nnc(S(=O)(=O)N(CC(C)C)c2ccccc2)s1
O=c1cc(-c2ccccc2)n2c(SCc3ccccc3)nnc2[nH]1
CCOc1ccc(C(=O)CCC(=O)NC2=NCCS2)cc1
Cn1c(SCC(=O)Nc2cccc(NC(=O)c3cccs3)c2)nnc1-c1ccncc1
Cc1ccc2ccc3c(c2n1)NS(=O)(=O)c1ccccc1-3
Cc1ccc(C)c(Cn2c(C)c(CNCc3ccc(F)cc3)c(C(=O)O)c2C)c1
C=C1C=C(C(F)F)n2ncc(C(=O)NCCc3ccccc3OC)c2N1
Cc1nc2sc(C)c(C)n2c(=O)c1S(=O)(=O)NCCc1ccc(Cl)cc1
CCOc1ccc(N2C(=O)CC(N(CCc3ccc(OC)c(OC)c3)C(=S)Nc3ccccc3)C2=O)cc1 (stereo unspecified)
Cc1ccc(C(=O)CC2(O)C(=O)N(CCc3ccccc3)c3ccc(Br)cc32)cc1 (stereo unspecified)
Cc1ccc(N(CC(=O)NCC(C)c2ccccc2)S(=O)(=O)N(C)C)cc1 (stereo unspecified)
Cc1noc(C)c1NC(=O)Nc1cccc2c1O[C@H](CN(C)C(=O)Nc1ccccc1)[C@@H](C)CN([C@H](C)CO)C2=O
CCOc1ccc(-n2c(C)nc3c(cnn3-c3ccc(C)cc3)c2=O)cc1
CCOc1ccc(C(C)=O)cc1COC(=O)c1cnc(Cl)c(Cl)c1
c1ccc(-c2nccc(-c3ccc(-n4cnc5ccccc54)cc3)n2)nc1
SCc1nc2ccc(Cl)cc2[nH]1
COc1ccc(-c2cc(C(F)(F)F)nc(SCC(=O)N(C)Cc3ccccc3)n2)cc1OC
CCc1ccccc1NS(=O)(=O)c1ccc2nc(-c3ccccc3)[nH]c2c1
Cc1cccc(S(=O)(=O)c2cn(Cc3ccccc3)c3cc(N4CCOCC4)c(F)cc3c2=O)c1
OCC(CO)(CO)NCc1ccc(-c2ccccc2)cc1
CCOc1ccccc1CNC(=O)c1ccc(-n2c(C)cc3c2CCC(C)C3)cc1 (stereo unspecified)
CCn1c(C)c(C)c2cc(C(=O)NCCc3cc(OC)ccc3OC)ccc21
COc1cccc(C2C(C(=O)Nc3ccc(C)cc3C)=C(C)Nc3c(C(=O)Nc4ccccc4)cnn32)c1 (stereo unspecified)
COc1cc(-n2c(C)nc3cc(C(=O)NCc4ccco4)ccc32)cc(OC)c1OC
COc1ccc(/C=C/c2ccnc3ccccc23)cc1OC

Potency, active:
O=C1c2ccccc2C(=O)N1CCC(O)C[N+](=O)[O-] (stereo unspecified) 70.8 µM
COc1ccc(C(=O)C2CCCN(C(=O)c3ccc(OC)o3)C2)c(C)c1 (stereo unspecified) 39.8 µM
O=C(CSc1nnc(-c2cccnc2)n1Cc1ccco1)c1ccc(Cl)c(Cl)c1 44.7 µM
Cc1cc(C)nc(S/C=C/C(=O)c2ccccc2)n1 1 µM
C=COC(=O)N1CCN(/[N+]([O-])=N/Oc2ccc([N+](=O)[O-])cc2[N+](=O)[O-])CC1 10 µM
CC(C)CNC(=S)NC(=O)c1ccc(Cl)cc1 14.1 µM
CC1CN(c2cc(=O)n(Cc3ccc(F)cc3)c(=O)[nH]2)CC(C)O1 (stereo unspecified) 10 µM
CCN1CCC(O)(/C=C/c2ccc(C)cc2)C(C(=O)/C=C/c2ccc(C)cc2)C1 (stereo unspecified) 1.26 µM
COc1ccc(-c2cc(C(F)(F)F)nc(S(C)(=O)=O)n2)cc1OC 17.8 µM
O=C(CCl)N(Cc1cccc([N+](=O)[O-])c1)c1cccc(Cl)c1 7.94 µM
Cc1ccc(-c2c3c(=O)n(C)c(=O)n(C)c3cn2-n2cnnc2)cc1 50.1 µM
Cn1cnc([N+](=O)[O-])c1Sc1n[nH]c(N)n1 12.6 µM
COc1ccc(-c2nc(CS(=O)CC(=O)NCc3ccccn3)c(C)o2)cc1 (stereo unspecified) 7.08 µM
CCOC(=O)CSc1nnc(-c2ccco2)n1C 22.4 µM
COc1ccc(CCN2C(=O)CC(N3CCC(C(N)=O)CC3)C2=O)cc1OC (stereo unspecified) 22.4 µM
Cn1c(=O)c([N+](=O)[O-])c(Oc2ccccc2)c2ccccc21 2.24 µM
CCOc1cccc2c1N[C@@H](c1ccc(C(=O)O)cc1)[C@H]1CC=C[C@@H]21 11.2 µM
Clc1cccc(-c2nc3nc4ccccc4nc3n2Cc2ccco2)c1 7.94 µM
C/[N+]([O-])=C\c1ccc([N+](=O)[O-])o1 11.2 µM
C=CCNC(=O)c1ccc2nc(-c3ccco3)c(-c3ccco3)nc2c1 7.94 µM
Brc1ccc(C2=CC(c3ccco3)n3ncnc3N2)cc1 (stereo unspecified) 39.8 µM

Activity change, negative = inhibition, inactive:
CCOC(=O)c1c(NC(=O)CSc2cn(CCNC(=O)c3cccc(C(F)(F)F)c3)c3ccccc23)sc2c1CCC2 16.1% [at 11.4 µM]
CCOC(=O)c1c(NC(=O)c2ccc(S(=O)(=O)N3CCCC(C)C3)cc2)sc2c1CCN(C(C)C)C2 (stereo unspecified) 12.5% [at 57.1 µM]
